# Sampled rows, rich in hits. Any-hit rate of the full collection: about 2.4%.
# c-Myc SMM – binders of human c-Myc, primary screen, biochemical, small molecule microarray, anti-His fluorescence. AID 624141, 2012. 1.5% of 17,000 active. calls only. His-c-Myc binding;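 active = spot fluorescence over background with P-value below 7% in all four replicate spots, showing protein binding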;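 note: score is binary with 100 for all four spots passing and 0 otherwise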
# NFkB SMM – binders of NF-kB p50 subunit, primary screen, biochemical, small molecule microarray, anti-His fluorescence. Nuclear factor NF-kappa-B p105 subunit (Homo sapiens), P19838. 1.3% of 17,000 active. anti-His fluorescence binding. calls only;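 active = spot fluorescence over background significantly raised, with a chance value under 7% in all four replicate spots of the compound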;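 note: probe protein is his-tagged human p50 processed subunit at 1 µg/ml; raw spot fluorescence signals with no normalization applied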
# p53 mut binder – binders of human mutant p53, primary screen, biochemical, small molecule microarray, anti-GST fluorescence; small molecule microarray binding; calls only; 0.4% of 17,000 active;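 active = compounds whose four printed spots each glow above background more than chance allows, each with a p-value under 7%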
# STAT3 binder – STAT3 binders, primary screen, biochemical, small molecule microarray, single point, set 2 | Signal transducer and activator of transcription 3 (Homo sapiens), P40763 | His-STAT3 binding, anti-His fluorescence | calls only | 0.2% of 17,000 active | AID 624138, 2012;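 active = compounds whose four printed spots each show fluorescence over background unusually high for their array block, chance value under 7%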
# Target sequence (P40763 whole entry, looked up): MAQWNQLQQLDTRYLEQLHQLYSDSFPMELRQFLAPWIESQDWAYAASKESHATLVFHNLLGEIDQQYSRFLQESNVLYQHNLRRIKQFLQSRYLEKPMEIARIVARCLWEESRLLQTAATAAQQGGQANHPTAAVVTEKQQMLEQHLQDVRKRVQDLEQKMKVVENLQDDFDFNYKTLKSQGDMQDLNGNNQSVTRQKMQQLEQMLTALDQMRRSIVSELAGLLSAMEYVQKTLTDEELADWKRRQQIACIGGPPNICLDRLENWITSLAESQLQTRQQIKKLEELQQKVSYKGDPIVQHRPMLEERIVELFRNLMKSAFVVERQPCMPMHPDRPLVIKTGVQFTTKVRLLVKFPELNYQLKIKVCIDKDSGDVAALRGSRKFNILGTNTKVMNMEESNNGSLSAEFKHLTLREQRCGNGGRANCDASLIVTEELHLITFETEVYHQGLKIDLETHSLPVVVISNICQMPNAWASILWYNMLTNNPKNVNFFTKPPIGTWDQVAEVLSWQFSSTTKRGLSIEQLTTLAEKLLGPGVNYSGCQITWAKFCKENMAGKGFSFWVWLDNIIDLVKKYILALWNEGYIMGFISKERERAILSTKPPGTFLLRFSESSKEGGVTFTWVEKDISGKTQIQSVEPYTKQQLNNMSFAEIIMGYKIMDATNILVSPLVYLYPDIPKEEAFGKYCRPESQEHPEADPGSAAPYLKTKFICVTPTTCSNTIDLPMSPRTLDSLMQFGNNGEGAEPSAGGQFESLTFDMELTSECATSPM
# * hit, by the source's call; i = inactive; x = no result shown; + = active, no number.
SMILES,c-Myc SMM,NFkB SMM,p53 mut binder,STAT3 binder
CC1(C)CC[C@]2(C(=O)O)CC[C@]3(C)C(=CCC4[C@@]5(C)CC[C@H](O[C@@H]6O[C@H](C(=O)O)[C@@H](O[C@@H]7O[C@H](CO)[C@@H](O)[C@H](O)[C@H]7O)[C@H](O)[C@H]6O[C@@H]6O[C@H](CO)[C@@H](O)[C@H](O)[C@H]6O)C(C)(C)C5CC[C@]43C)C2C1 (some centres undefined),+,+,i,+
Cc1ccc(OCC(=O)N(c2ccccn2)C2CCCCC2)c(C)c1,i,i,i,i
CC(C)(Sc1ccc(CCN(CCCCC2CCCCC2)C(=O)NC2CCCCC2)cc1)C(=O)O,i,+,i,i
COc1ccc(I)cc1C(Nc1cc(C)ccn1)c1ccc2cccnc2c1O (centres undefined),i,i,i,i
C=C1C(=O)O[C@@H]2C3=C(C)CC[C@]34O[C@@H](C[C@@H]4C)[C@H]12,i,i,i,i
C=CCN1CCc2cc(OC)c(OC)cc2C1C#Cc1ccccc1 (centres undefined),i,i,i,i
CC1OC(OC2C(OC3C(O[C@H]4CC[C@@]5(C)C(CC[C@]6(C)C5CC=C5C7CC(C)(C)CC(O)[C@]7(C)CC[C@]56C)C4(C)C)OC(C(=O)O)C(O)C3O)OCC(O)C2O)C(O)C(O)C1O (some centres undefined),+,+,i,i
Cc1ccc2c(c1)c1nc3ccccc3nc1n2CCN1CCOCC1,+,i,i,i
COc1ccc(NC(=O)O[C@H]2[C@H](OC(=O)Nc3ccccc3-c3ccccc3)[C@H](OC(=O)Nc3ccccc3-c3ccccc3)[C@@H](OC)O[C@@H]2CO)cc1,i,i,i,i
COc1cc([C@H]2Oc3c(OC)cc(/C=C/CO)cc3[C@H]2CO)ccc1OC1OC(CO)C(O)C(O)C1O (some centres undefined),i,i,i,i
Cc1ccc2cc(S(=O)(=O)NCCC(=O)O)ccc2c1,+,i,i,i
C[C@@H]1CN([C@@H](C)CO)C(=O)c2cc(NC(=O)Nc3ccccc3)ccc2O[C@@H](C)CCCCO[C@H]1CN(C)Cc1ccncc1,+,i,i,i
C[C@H](CO)N1C[C@H](C)[C@@H](CN(C)S(=O)(=O)c2ccccc2)OCCCC[C@H](C)Oc2ccc(N(C)C)cc2C1=O,i,i,+,i
Cc1c(CC(=O)O)c(=O)oc2c(C)c(OCC(=O)O)ccc12,i,i,i,i
c1ccc2c(c1)[nH]c1nc(SCCN3CCCCC3)nnc12,+,i,i,i
C[C@@H]1CN([C@@H](C)CO)C(=O)Cc2cc(NC(=O)Nc3cccc4ccccc34)ccc2O[C@@H]1CN(C)Cc1ccc(C(=O)O)cc1,i,i,i,i
C=CCOC(=O)[C@H]1[C@@H]2C(=O)O[C@@H](c3ccccc3)[C@@H](c3ccccc3)N2[C@@H](c2ccc(OCCOC(=O)[C@@H]3C[C@@H]4C(=O)N5CCC[C@H]5C(=O)N4[C@@H]3c3cccc(OCCO)c3)cc2)[C@]12C(=O)Nc1ccccc12,i,i,i,i
C[C@H](CO)N1C[C@H](C)[C@@H](CN(C)Cc2ccc(-c3ccccc3)cc2)Oc2ccc(NC(=O)Nc3cccc4ccccc34)cc2CC1=O,i,+,i,i
CC(C)NC(=O)N(C)C[C@H]1OCCCC[C@@H](C)Oc2ccc(NC(=O)c3ccncc3)cc2C(=O)N([C@@H](C)CO)C[C@H]1C,i,+,i,i
COc1cccc2cc(C(=O)C3C(=O)C(=O)N(c4nc(C)c(C)s4)C3c3ccco3)oc12 (centres undefined),+,i,i,i
CN(C)CCCNC(=O)[C@@]1(c2ccc([N+](=O)[O-])cc2)CC(=O)N(CC23CC4CC(CC(C4)C2)C3)[C@@H]1c1ccc(CO)cc1,i,i,i,i
CC(C)NCc1ccccc1OCC(N)=O,i,i,i,i
CC(C)NC(=O)Nc1ccc2c(c1)C(=O)N([C@@H](C)CO)C[C@H](C)[C@H](CN(C)Cc1ccccc1)OCCCC[C@@H](C)O2,i,i,i,i
C[C@H]1CCCCO[C@@H](CN(C)Cc2ccccc2)[C@@H](C)CN([C@@H](C)CO)C(=O)c2cc(NC(=O)Nc3ccc4c(c3)OCO4)ccc2O1,i,i,i,i
C[C@@H]1CN([C@@H](C)CO)C(=O)c2cc(NC(=O)Nc3ccc(F)cc3)ccc2O[C@@H](C)CCCCO[C@H]1CN(C)C(=O)Nc1cccc2ccccc12,i,i,i,i
SMILES,c-Myc SMM,NFkB SMM,p53 mut binder,STAT3 binder
N#CCCSCc1ccc2oc(C(=O)O)cc2c1,+,i,i,i
C=CCN1Cc2ccccc2[C@H]2OC(c3ccc(OCCCO)cc3)=N[C@@]2(CC=C)C1=O,i,i,+,i
CC1CC(=O)[C@]2(C)CC[C@]3(C)C(C(=O)C(O)C4[C@@]5(C)CC[C@H](O)C(C)(C(=O)O)C5CC[C@]43C)C2C1C (some centres undefined),i,i,i,i
CSc1nc2ccc(S(=O)(=O)NCCOc3ccc(Cl)cc3)cc2s1,i,i,i,i
O=C(Nc1sc2c(c1C(=O)NCc1ccco1)CCCC2)c1ccc(Cl)cc1Cl,i,i,i,i
COc1ccc(-c2noc(CC(=O)O)c2-c2ccc(OC)cc2)cc1,+,i,i,i
CC(C)(C)[C@@H]1C=C(C(=O)O)O[C@H](OCc2ccc(CO)cc2)C1,i,+,i,i
CC1(C)CC2/C(CO)=C\C=C[C@@](C)(O)CC[C@]21O (some centres undefined),i,i,i,i
COc1cc(-c2nc3ccccc3s2)cc(Br)c1OCC(=O)O,+,i,i,i
COc1c(CCC(=O)O)c(O[C@@H]2O[C@H](CO)[C@@H](O)[C@H](O)[C@H]2O)cc2occc12,i,i,i,i
C[C@@H]1CCCCO[C@@H](CN(C)Cc2ccccc2)[C@H](C)CN([C@H](C)CO)C(=O)c2cc(NC(=O)Nc3ccc4c(c3)OCO4)ccc2O1,i,+,i,i
CC(C)NC(=O)Nc1ccc2c(c1)C(=O)N([C@H](C)CO)C[C@H](C)[C@@H](CN(C)Cc1ccccc1)OCCCC[C@H](C)O2,i,+,i,i
CCC(C)C(O)C(C)(O)/C=C/C1=CC2=CC(=O)C(C)(O)C(O)C2CO1 (centres undefined),i,i,i,i
COc1cc(NC(=O)C(C)Oc2ccccc2)c(Cl)cc1NC(=O)c1ccc(Cl)cc1 (centres undefined),i,i,i,i
COc1ccc(NC(=O)CSc2nnc(-c3cccs3)n2-c2ccc(F)cc2)cc1,i,i,i,i
C[C@@H]1CN([C@H](C)CO)C(=O)c2cc(NC(=O)c3ccncc3)ccc2O[C@@H](C)CCCCO[C@H]1CN(C)C(=O)Nc1cccc2ccccc12,+,+,i,i
